# From PubChem BioAssay (NCI)
# The panel holds about 83,000 compounds, 20% with a hit somewhere; the sample as a whole holds those more often.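 Cell lines were cultured in 96-well plates, exposed to a single compound concentration, and assessed for percent growth 48 hours later.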 Activity calls are given as the source filed them. How the source made its calls: active means growth percent below 10; inactive means the rest.
# Tested on: SK-OV-3 ovarian
# Assay: NCI-60 one-dose screen, 48 h (100 = growth as untreated, 0 = no growth, -100 = all killed)
# Conditions: 10 µM unless noted
row,SMILES,growth
1,CN1CCN(c2cc(Nc3cc(C4CC4)[nH]n3)nc(Nc3ccc(CC(=O)NCc4cccc(F)c4)cc3)n2)CC1,24% (inactive)
2,O=C(Nc1cccc2ccccc12)NC1CC1,97.1% (inactive)
3,CN(C)CC(C)(C)C(=O)/C=C/c1ccccc1,-20.1% [25 µM] (active)
4,COc1ccc(-c2nn(-c3cccc(Cl)c3)cc2-c2cc(-c3ccc(Br)cc3)nc(N)n2)cc1,102% (inactive)
5,COc1cc2c(c(OC)c1OC)CCC(c1cccc(NC(=O)c3ccc(Br)cc3)c1)O2 (stereo unspecified),75% (inactive)
6,CCOC(=O)C#Cc1c(C(=O)OCC)nnn1Cc1ccc([N+](=O)[O-])cc1,105% (inactive)
7,O=C(N/N=C/c1c(Cl)cccc1Cl)c1cccnc1Nc1cccc(C(F)(F)F)c1,27% (inactive)
8,C#COc1cccc(Nc2c(C#N)cnc3ncc(NC(=O)CCl)cc23)c1,60.4% [6.25 µM] (inactive)
9,CC(C)(Sc1cc(C(C)(C)C)c(O)c(C(C)(C)C)c1)Sc1cc(C(C)(C)C)c(OC(=O)CCCC(=O)O)c(C(C)(C)C)c1,91.6% (inactive)
10,COc1c(B(O)O)cccc1-c1cc(C)c2c(ccc3[nH]ncc32)n1,59.3% (inactive)
11,CCOC(=O)C1=C(N)Oc2c(sc3c(F)cccc23)C1c1ccc(O)cc1 (stereo unspecified),78.9% (inactive)
12,OCCn1cc(-c2nc(-c3c[nH]c4ncccc34)cs2)c2cc(F)ccc21,70.1% (inactive)
13,O=C(/C=C/c1cccs1)Nc1ncc(Cc2ccccc2F)s1,27.5% (inactive)
14,COc1ccc(CN2c3ccccc3Sc3ccccc32)cc1F,16.8% (inactive)
15,CCN1C(=O)N(CC)C2C1NN=c1s/c(=C\c3ccccc3F)c(=O)n12 (stereo unspecified),32.6% (inactive)
16,CS(=O)(=O)Nc1cncc(-c2ccc3ncnc(Nc4cncc(Cl)c4)c3c2)c1,81.8% (inactive)
17,C1CN(SSN2CCOCC2)CCO1,101% [100 µM] (inactive)
18,CS(=O)(=O)c1ccc(-c2cnn3ccc(-c4cccc(S(=O)(=O)C5CC5)c4)nc23)cc1,32.2% (inactive)
19,CN1C(=O)/C(=C\c2nc([P+](c3ccccc3)(c3ccccc3)c3ccccc3)c(N3CCOCC3)o2)SC1=S,108% (inactive)
20,C=C(C)[C@@H]1CCC[C@]2(COS(=O)(=O)c3ccc(C)cc3)CC[C@]3(C)[C@@H](CC[C@@H]4[C@@]5(C)CCCNC(C)(C)[C@@H]5CC[C@]43C)[C@@H]12,98.7% (inactive)
21,Clc1ccc2c(c1)C(c1c[nH]c3ccccc13)(c1c[nH]c3ccccc13)CCO2,39.6% (inactive)
22,O=C(NCCNc1nccc(Nc2ccc(S(=O)(=O)Nc3ccccn3)cc2)n1)c1cccc([N+](=O)[O-])c1,100% (inactive)
23,COc1cc2ncnc(Nc3ccc(S(=O)(=O)Nc4cc(C)on4)cc3)c2cc1OCCCN1CCN(c2ccc(F)cc2)CC1,93% (inactive)
24,CN(C)CC1CCC(CN(C)C)C1=O (stereo unspecified),105% (inactive)
25,N#CC1=C(N)Oc2c(ccc3ccccc23)C1c1ccccc1 (stereo unspecified),12.7% (inactive)
26,Cc1ccc(NC(=O)c2sc3nc(C)c(Br)c(C)c3c2N)cc1,48.9% (inactive)

# Tested on: IGROV1 ovarian
# Assay: as above
# Conditions: 10 µM unless noted
row,SMILES,growth
1,Cn1c(=O)cc2c3c(c(NCCCO)ccc31)C(=O)c1ccccc1-2,41.8% (inactive)
2,O=C(OC(CO)C(=O)NC12CC3CC(CC(C3)C1)C2)c1ccc(Cl)cc1 (stereo unspecified),109% (inactive)
3,N#Cc1nc(-c2ccc(F)cc2)oc1S(=O)(=O)N1CCCCC1,59.6% (inactive)
4,COC1/C=C/OC2(C)Oc3c(C)c(O)c4c(O)c(c(/C=N/Nc5ccc([N+](=O)[O-])cc5[N+](=O)[O-])c(O)c4c3C2=O)NC(=O)C(C)=C/C=C/C(C)C(O)C(C)C(O)C(C)C(OC(C)=O)C1C (stereo unspecified),28.5% (inactive)
5,O=C1c2c(c3c4ccccc4[nH]c3c3ccc4ccccc4c23)C(=O)N1CCN1CCOCC1,30% (inactive)
6,NC(=O)c1cc(I)ccc1NC(=O)/C=C/c1ccccc1,-52.7% (active)
7,COC(=O)c1c2c(c(C)[n+]([O-])c1C)C(=O)C(NCc1cccc(OC)c1)=CC2=O,12.3% (inactive)
8,COc1ccc(CNc2c3ccccc3nc3ccccc23)cc1,27.2% (inactive)
9,N=C(N)c1ccc(-c2ccc(-c3ccc(Cl)c(Cl)c3)s2)nc1,-40.6% (active)
10,Nc1c(C(=O)Nc2ccccc2F)sc2nc3c(cc12)CCCC3,58.9% (inactive)
11,Cc1ccc2c(n1)C(=O)C(Br)=C(C1CCCC1)C2=O,96% (inactive)
12,N#CC1=C(N)Oc2c(sc3c(Br)cccc23)C1c1ccc(Cl)cc1 (stereo unspecified),27.2% (inactive)
13,COc1ccc(/C=C(\C#N)n2nnc3cc(F)c(F)cc32)cc1,39.7% (inactive)
14,COc1cc(NS(=O)(=O)c2ccc(-c3cnc(C4CC4)o3)cc2)ccc1F,24.6% (inactive)
15,CN1CCN(c2cc(Nc3cc(C4CC4)[nH]n3)nc(Nc3ccc(CC(=O)NCc4cccc(F)c4)cc3)n2)CC1,-13.8% (active)
16,O=C(Nc1cccc2ccccc12)NC1CC1,122% (inactive)
17,CN(C)CC(C)(C)C(=O)/C=C/c1ccccc1,-16.7% [25 µM] (active)
18,COc1ccc(-c2nn(-c3cccc(Cl)c3)cc2-c2cc(-c3ccc(Br)cc3)nc(N)n2)cc1,89.2% (inactive)
19,COc1cc2c(c(OC)c1OC)CCC(c1cccc(NC(=O)c3ccc(Br)cc3)c1)O2 (stereo unspecified),71% (inactive)
20,CCOC(=O)C#Cc1c(C(=O)OCC)nnn1Cc1ccc([N+](=O)[O-])cc1,89.6% (inactive)

row,SMILES,growth
1,O=C(N/N=C/c1c(Cl)cccc1Cl)c1cccnc1Nc1cccc(C(F)(F)F)c1,31.8% (inactive)
2,C#COc1cccc(Nc2c(C#N)cnc3ncc(NC(=O)CCl)cc23)c1,14.1% [6.25 µM] (inactive)
3,CC(C)(Sc1cc(C(C)(C)C)c(O)c(C(C)(C)C)c1)Sc1cc(C(C)(C)C)c(OC(=O)CCCC(=O)O)c(C(C)(C)C)c1,57.4% (inactive)
4,COc1c(B(O)O)cccc1-c1cc(C)c2c(ccc3[nH]ncc32)n1,59.1% (inactive)
5,CCOC(=O)C1=C(N)Oc2c(sc3c(F)cccc23)C1c1ccc(O)cc1 (stereo unspecified),48.9% (inactive)
6,OCCn1cc(-c2nc(-c3c[nH]c4ncccc34)cs2)c2cc(F)ccc21,44.7% (inactive)
7,O=C(/C=C/c1cccs1)Nc1ncc(Cc2ccccc2F)s1,35.4% (inactive)
8,COc1ccc(CN2c3ccccc3Sc3ccccc32)cc1F,35.5% (inactive)
9,CCN1C(=O)N(CC)C2C1NN=c1s/c(=C\c3ccccc3F)c(=O)n12 (stereo unspecified),15.2% (inactive)
10,CS(=O)(=O)Nc1cncc(-c2ccc3ncnc(Nc4cncc(Cl)c4)c3c2)c1,69.8% (inactive)
11,C1CN(SSN2CCOCC2)CCO1,54.8% [100 µM] (inactive)
12,CS(=O)(=O)c1ccc(-c2cnn3ccc(-c4cccc(S(=O)(=O)C5CC5)c4)nc23)cc1,13.1% (inactive)
13,CN1C(=O)/C(=C\c2nc([P+](c3ccccc3)(c3ccccc3)c3ccccc3)c(N3CCOCC3)o2)SC1=S,5.71% (active)
14,C=C(C)[C@@H]1CCC[C@]2(COS(=O)(=O)c3ccc(C)cc3)CC[C@]3(C)[C@@H](CC[C@@H]4[C@@]5(C)CCCNC(C)(C)[C@@H]5CC[C@]43C)[C@@H]12,-87.1% (active)
15,Clc1ccc2c(c1)C(c1c[nH]c3ccccc13)(c1c[nH]c3ccccc13)CCO2,85.8% (inactive)
16,O=C(NCCNc1nccc(Nc2ccc(S(=O)(=O)Nc3ccccn3)cc2)n1)c1cccc([N+](=O)[O-])c1,106% (inactive)
17,COc1cc2ncnc(Nc3ccc(S(=O)(=O)Nc4cc(C)on4)cc3)c2cc1OCCCN1CCN(c2ccc(F)cc2)CC1,107% (inactive)
18,CN(C)CC1CCC(CN(C)C)C1=O (stereo unspecified),115% (inactive)
19,N#CC1=C(N)Oc2c(ccc3ccccc23)C1c1ccccc1 (stereo unspecified),27.2% (inactive)
20,Cc1ccc(NC(=O)c2sc3nc(C)c(Br)c(C)c3c2N)cc1,51.8% (inactive)
